Experimental data: PubChem BioAssay
The source made the active and inactive calls. Unless noted, no rule for the calls is given here.

Columns and labels:
[1] = anti-His antibody binders, primary screen, artefact control for SMM control protein annotation, biochemical, small-molecule microarray, 635 nm fluorescence (AID 1128); conditions: anti-His Alexa647 antibody binding, higher = more signal;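 also: score merges feature fluorescence with signal-to-noise for each printed compound spot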
[2] = tested on: Human papillomavirus type 1a E7 protein (residues 1-88); assay: HPV1a E7 small-molecule binders, primary screen, biochemical, small-molecule microarray, residues 1-88, 635 nm (AID 1129); conditions: small-molecule microarray binding, fluorescence 635 nm; higher = more signal
[3] = target: Focal adhesion kinase 1 (Homo sapiens) (UniProt Q05397); assay: small-molecule microarray binders of FAK, primary screen, biochemical, 635/667 nm fluorescence, BSA, DTT (AID 1130); conditions: PTK2 binding, 635 nm fluorescence, higher = more signal;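 also: composite of spot emission at 667 nm and signal to noise over triplicate slides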
[4] = tested on: Fibrinogen (Alexa647-labelled); assay: fibrinogen binders on compound microarrays, profiling panel, artefact control for SMM control-protein annotation, biochemical, small-molecule microarray, 635/667 nm fluorescence (AID 1131); conditions: fibrinogen-A647 binding fluorescence, higher = more signal;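 also: z-score merges 667 nm fluorescence with per-spot signal-to-noise over triplicate slides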
[5] = target: Follistatin (Homo sapiens) (UniProt P19883); assay: follistatin binders on small-molecule microarrays, primary screen, biochemical, small-molecule microarray, 635/667 nm fluorescence (AID 1132); conditions: FST binding, 635 nm fluorescence, higher = more signal
[6] = target: Fibroblast growth factor 2 (Homo sapiens) (UniProt P09038); assay: FGF2 binders on small-molecule microarrays, primary screen, biochemical, small-molecule microarray, 635/667 nm fluorescence (AID 1133); conditions: small-molecule microarray binding, FGF2, fluorescence 635/667; higher = more signal
[7] = mitochondrial membrane potential change in A549 cells, profiling panel, cell-based, JC-1 fluorescence, basal, 24 h, 100 nL (AID 1138); conditions: higher = more signal;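 also: A549 lung adenocarcinoma cells under basal conditions with no added stimulus; test concentration not given here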
Lefty1 = Lefty1 binders on small-molecule microarrays, primary screen, biochemical, small-molecule microarray, 635/667 nm fluorescence (AID 1139); conditions: small-molecule microarray binding, fluorescence 635/667; higher = more signal
[8] = tested on: wheat germ agglutinin (Triticum aestivum), Alexa647-labelled; assay: wheat germ agglutinin binders on compound microarrays, profiling panel, artefact control for SMM control-protein annotation, biochemical, small-molecule microarray, 635/667 nm fluorescence (AID 1140); conditions: WGA-A647 binding, 635 nm fluorescence, higher = more signal;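 also: score merges 667 nm feature emission with signal to noise over triplicate slides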
[9] = target: Luciferin 4-monooxygenase (Photinus pyralis) (UniProt P08659); assay: firefly luciferase enzyme inhibitors, primary screen, biochemical, luminescence, purified enzyme, 2006 set (AID 1141); conditions: SteadyGlo luminescence, 30 min, higher = more signal, called active from +8 up or from −8 down;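 also: cell-free assay with purified firefly luciferase at 100 ng per well in PBS; test concentration not given here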
[10] = tested on: Wnt5a (protein binding on small-molecule microarray); assay: Wnt5a binders on small-molecule microarray, primary screen, biophysical, 635/667 nm fluorescence (AID 1142); conditions: 635 nm fluorescence, higher = more signal;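 also: fluorescence read at 667 nm with signal to noise per printed feature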
[11] = cell viability in Huh7 cells, primary screen, cytotoxicity control for HCV replication inhibitor project, CellTiter-Glo luminescence, basal, 48 h (AID 1143); conditions: Huh7 HCV replicon, higher = more signal, called active from +8 up or from −8 down;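 also: Huh7 hepatoma cells carrying a hepatitis C replication reporter with no stimulus; test concentration not given here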
[12] = P. aeruginosa biofilm formation inhibitors, primary screen, PAO1 strain, BacTiter-Glo luminescence, LB-PBS (AID 1144); conditions: 12 h, higher = more signal
[13] = CREB reporter modulators without forskolin, primary screen, cell-based, PC12, CRE-LacZ reporter, unstimulated (AID 1145); conditions: no forskolin, luminescence, 4.5 h, higher = more signal, called active from +8 up or from −8 down
[14] = CREB reporter modulators under forskolin, primary screen, cell-based, PC12, CRE-LacZ reporter, forskolin-stimulated (AID 1146); conditions: luminescence, 4.5 h, higher = more signal, called active from +8 up or from −8 down;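 also: PC12 cells with 6xCRE LacZ reporter stimulated by forskolin 10 µM; beta-galactosidase reporter signal reflecting CREB driven transcription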
[15] = target: Streptavidin (Streptomyces avidinii) (UniProt P22629); assay: streptavidin binders on small-molecule microarray, primary screen, artefact control for SMM compound annotation, biophysical, 635/667 nm fluorescence (AID 1147); conditions: streptavidin binding, higher = more signal;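 also: signal reflects streptavidin binding to arrayed compounds as a control protein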
[16] = small-molecule binders of probe aInhba, primary screen, biochemical, small-molecule microarray, 635/667 nm fluorescence (AID 1148); conditions: higher = more signal;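 also: score merges 667nm spot fluorescence with signal-to-noise for antibody binding to printed compounds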
Torsin-1A (Homo sapiens) [17] = target: Torsin-1A (Homo sapiens) (UniProt O14656); assay: torsin A binders from cell lysate, primary screen, small-molecule microarray, wild-type, 635/667 nm (AID 1149); conditions: COS7 hTOR1A-WT lysate, 635 nm fluorescence, higher = more signal
Torsin-1A (Homo sapiens) [18] = target: Torsin-1A (Homo sapiens) (UniProt O14656); assay: small-molecule binders of mutant TOR1A in lysate, primary screen, cell lysate, small-molecule microarray, COS7 lysate, 635/667 nm fluorescence (AID 1150); conditions: COS7 hTOR1A mutant lysate, 635 nm fluorescence, higher = more signal;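 also: score pools 667 nm emission and signal to noise measuring lysate protein binding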
[19] = tested on: Sonic hedgehog protein (Shh); assay: small-molecule binders of Shh protein, primary screen, biochemical, small-molecule microarray, 635/667 nm fluorescence (AID 1151); conditions: small-molecule microarray binding, 635 nm fluorescence; higher = more signal;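 also: Shh protein binding to compounds spotted on small-molecule microarray slides; score combines spot fluorescence intensity with signal-to-noise across triplicate slides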

Chain of Fibroblast growth factor 2 (Homo sapiens) (P09038 whole entry, looked up): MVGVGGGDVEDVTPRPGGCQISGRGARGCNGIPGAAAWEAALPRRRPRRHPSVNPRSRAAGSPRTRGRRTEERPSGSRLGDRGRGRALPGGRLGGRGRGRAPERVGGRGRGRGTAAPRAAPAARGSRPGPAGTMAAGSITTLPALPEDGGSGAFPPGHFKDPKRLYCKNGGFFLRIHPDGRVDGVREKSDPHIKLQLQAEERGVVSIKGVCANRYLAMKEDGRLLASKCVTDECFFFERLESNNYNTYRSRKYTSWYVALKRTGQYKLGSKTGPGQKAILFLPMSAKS
Chain of Luciferin 4-monooxygenase (Photinus pyralis) (P08659 whole entry, looked up): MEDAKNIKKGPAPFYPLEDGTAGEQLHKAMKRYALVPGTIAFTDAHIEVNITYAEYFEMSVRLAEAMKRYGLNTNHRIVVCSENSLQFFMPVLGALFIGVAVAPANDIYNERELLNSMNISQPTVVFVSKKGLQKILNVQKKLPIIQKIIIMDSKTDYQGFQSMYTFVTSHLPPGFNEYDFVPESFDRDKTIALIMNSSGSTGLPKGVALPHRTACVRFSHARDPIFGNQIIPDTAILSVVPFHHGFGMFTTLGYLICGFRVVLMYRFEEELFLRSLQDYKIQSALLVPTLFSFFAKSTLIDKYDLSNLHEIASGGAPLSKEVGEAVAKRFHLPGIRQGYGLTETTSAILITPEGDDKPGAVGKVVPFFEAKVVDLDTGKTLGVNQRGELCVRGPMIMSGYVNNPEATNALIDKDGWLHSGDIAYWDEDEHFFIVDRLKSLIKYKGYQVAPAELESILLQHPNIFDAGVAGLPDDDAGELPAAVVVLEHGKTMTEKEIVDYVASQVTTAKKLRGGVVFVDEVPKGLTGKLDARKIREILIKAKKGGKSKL
Chain of Follistatin (Homo sapiens) (P19883 whole entry, looked up): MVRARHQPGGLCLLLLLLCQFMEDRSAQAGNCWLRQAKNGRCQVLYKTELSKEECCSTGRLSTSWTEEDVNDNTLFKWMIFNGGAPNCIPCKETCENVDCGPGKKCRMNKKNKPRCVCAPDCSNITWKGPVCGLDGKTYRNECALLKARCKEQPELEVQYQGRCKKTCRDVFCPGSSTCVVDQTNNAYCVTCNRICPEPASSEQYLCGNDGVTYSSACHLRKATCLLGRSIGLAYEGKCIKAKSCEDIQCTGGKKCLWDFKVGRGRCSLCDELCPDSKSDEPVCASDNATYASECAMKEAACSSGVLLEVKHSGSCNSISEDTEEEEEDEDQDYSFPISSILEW
Chain of Torsin-1A (Homo sapiens) (O14656 whole entry, looked up): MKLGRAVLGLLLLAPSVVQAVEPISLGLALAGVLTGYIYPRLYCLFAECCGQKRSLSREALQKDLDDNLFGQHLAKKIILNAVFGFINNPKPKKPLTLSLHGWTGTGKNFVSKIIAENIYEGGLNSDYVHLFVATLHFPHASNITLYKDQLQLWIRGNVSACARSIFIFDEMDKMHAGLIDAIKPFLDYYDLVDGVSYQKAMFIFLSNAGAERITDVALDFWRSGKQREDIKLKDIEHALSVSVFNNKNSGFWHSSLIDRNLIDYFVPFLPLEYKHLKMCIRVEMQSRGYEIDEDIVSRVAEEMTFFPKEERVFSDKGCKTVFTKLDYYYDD
Chain of Focal adhesion kinase 1 (Homo sapiens) (Q05397 whole entry, looked up): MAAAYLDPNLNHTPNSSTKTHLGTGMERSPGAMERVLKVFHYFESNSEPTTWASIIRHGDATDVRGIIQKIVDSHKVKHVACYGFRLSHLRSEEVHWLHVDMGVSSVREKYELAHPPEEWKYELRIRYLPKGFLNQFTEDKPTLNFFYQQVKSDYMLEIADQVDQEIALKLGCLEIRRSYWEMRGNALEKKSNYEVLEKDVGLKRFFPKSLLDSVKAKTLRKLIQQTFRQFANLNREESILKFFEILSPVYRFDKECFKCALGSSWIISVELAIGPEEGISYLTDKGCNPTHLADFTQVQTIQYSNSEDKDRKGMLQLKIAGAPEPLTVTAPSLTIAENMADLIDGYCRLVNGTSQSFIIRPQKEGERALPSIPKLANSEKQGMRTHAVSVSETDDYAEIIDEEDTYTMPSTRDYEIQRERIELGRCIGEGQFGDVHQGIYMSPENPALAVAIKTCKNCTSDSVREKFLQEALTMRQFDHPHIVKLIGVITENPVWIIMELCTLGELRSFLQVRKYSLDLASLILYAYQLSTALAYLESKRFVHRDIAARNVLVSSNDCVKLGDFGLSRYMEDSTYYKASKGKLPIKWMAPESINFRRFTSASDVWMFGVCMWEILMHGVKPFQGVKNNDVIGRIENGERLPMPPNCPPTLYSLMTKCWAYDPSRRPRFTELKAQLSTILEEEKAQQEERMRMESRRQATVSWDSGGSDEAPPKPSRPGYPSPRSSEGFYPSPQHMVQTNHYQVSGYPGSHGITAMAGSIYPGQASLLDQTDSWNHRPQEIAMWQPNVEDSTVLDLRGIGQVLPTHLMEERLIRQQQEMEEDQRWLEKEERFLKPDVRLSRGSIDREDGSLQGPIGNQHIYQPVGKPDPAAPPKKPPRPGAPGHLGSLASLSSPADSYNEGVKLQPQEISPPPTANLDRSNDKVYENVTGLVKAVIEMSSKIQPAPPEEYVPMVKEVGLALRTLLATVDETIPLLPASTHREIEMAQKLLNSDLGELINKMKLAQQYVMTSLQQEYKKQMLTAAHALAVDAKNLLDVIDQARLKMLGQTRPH
Chain of Streptavidin (Streptomyces avidinii) (P22629 whole entry, looked up): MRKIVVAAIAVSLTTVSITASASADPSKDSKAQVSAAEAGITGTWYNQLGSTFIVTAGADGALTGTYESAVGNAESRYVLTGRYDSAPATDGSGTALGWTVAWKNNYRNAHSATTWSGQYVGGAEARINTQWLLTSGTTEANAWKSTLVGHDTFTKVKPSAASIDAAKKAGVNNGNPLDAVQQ

SMILES	composite z-score [1]	composite z-score [2]	composite z-score [3]	composite z-score [4]	composite z-score [5]	composite z-score [6]	z-score [7]	composite z-score (Lefty1)	composite z-score [8]	z-score [9]	composite z-score [10]	z-score [11]	z-score [12]	z-score [13]	z-score [14]	composite z-score [15]	composite z-score [16]	composite z-score (Torsin-1A (Homo sapiens) [17])	composite z-score (Torsin-1A (Homo sapiens) [18])	composite z-score [19]
C=C(COC)C(=O)CC[C@H](OC(C)=O)c1ccc(CO)o1	1.59	-0.805	-0.451	0.0974	1.37	1.45	-0.403	0.744	0.841	0.288 (inactive)	-0.0261	-2.28 (inactive)	-0.824 (inactive)	-0.0884 (inactive)	0.464 (inactive)	-0.0888	-0.101	-0.675	-0.337	1.55
NCCCCCCNC(=O)[C@@H]1C[C@@H]2C(=O)NCC(=O)N2[C@@H]1c1cccc(OCCO)c1	-0.207	1.23	1.36	0.416	1.46	1.6	1.21	1.52	0.917	-1.66 (inactive)	0.729	-0.271 (inactive)	-0.584 (inactive)	0.0205 (inactive)	-0.19 (inactive)	1.03	-0.0624	1.56	2.08	1.31
Cc1ccc(S(=O)(=O)N2[C@@H](c3ccccc3)C(C(=O)O)=C[C@H]2C(C)(C)C)cc1	1.43	1.18	1.31	0.651	0.804	-0.0977	-1.04	0.576	1.31	1.19 (inactive)	0.211	-1.23 (inactive)	0.137 (inactive)	0.238 (inactive)	0.926 (inactive)	1.52	0.209	0.391	0.985	0.719
COc1ccc(-c2cc3c(c(CCc4ccccc4)n2)[Si](C(C)C)(C(C)C)O[C@H]3c2ccccc2)cn1	-0.0334	-0.547	0.16	0.285	0.432	0.0958	0.412	0.169	0.0926	-0.315 (inactive)	-0.143	-0.248 (inactive)	-0.113 (inactive)	4.67 (inactive)	-0.0122 (inactive)	0.547	-0.0762	-0.719	-0.534	0.431
[N-]=[N+]=NCc1ccccc1C[C@@]1(C(N)=O)N=C(c2ccc(OCCCO)cc2)O[C@@H]1c1ccccc1N=[N+]=[N-]	1.16	1.24	0.0254	0.991	0.102	-0.131	0.306	-0.804	0.68	-5.46 (inactive)	0.336	-3.18 (inactive)	1.33 (inactive)	1.01 (inactive)	-0.626 (inactive)	1.31	-0.145	0.369	0.409	-0.455
CN(C)CCCC[C@@H]1NC(=O)[C@H]2C[C@@H](C(=O)NCCCCCCNC(=O)CS)[C@@H](c3cccc(OCCO)c3)N2C1=O	1.17	0.593	0.292	0.511	0.52	1	0.115	-0.673	-0.115	0.117 (inactive)	0.1	1.17 (inactive)	-0.444 (inactive)	-0.809 (inactive)	-1.09 (inactive)	0.0448	-0.101	0.0638	0.767	0.871
CCCC1(C(=O)OC)C=C2C(=C(C(C)C)C(=O)C2C)CN1 (stereo not given)	1.76	-1.58	-0.222	-0.727	-0.927	-0.434	0.905	-1.1	-0.116	1.88 (inactive)	-0.0597	-0.349 (inactive)	0.2 (inactive)	0.786 (inactive)	-0.645 (inactive)	-0.481	-0.0791	-0.814	0.29	-0.182
COc1ccc([Si](C)(C)[C@H]2[C@H](CC(=O)N(CCO)Cc3ccccc3)O[C@@]3(C(=O)N(Cc4ccc(N5C(=O)c6cccc7cccc5c67)cc4)c4ccccc43)[C@@H]2C)cc1	0.53	0.714	0.0253	0.624	1.17	1.06	-0.701	1.2	0.59	-0.354 (inactive)	0.954	-4.47 (inactive)	0.278 (inactive)	0.353 (inactive)	-0.429 (inactive)	0.555	0.545	-0.237	0.454	2.17
C[C@]1(C(=O)O)c2ccccc2C(=O)N(Cc2cc(C(F)(F)F)cc(C(F)(F)F)c2)[C@H]1c1ccc(CO)cc1	-0.41	-0.129	0.0797	0.844	0.82	-0.354	-0.401	1.02	0.861	1.01 (inactive)	0.0785	0.104 (inactive)	-0.518 (inactive)	0.531 (inactive)	0.165 (inactive)	1.41	0.0227	-0.652	-0.113	1.64
CCCCC(=C=CC[C@@H](O)c1ccc(OCCO)cc1)CCO	1.83	0.407	0.814	0.0258	0.66	0.329	1.57	0.452	1.16	-1.91 (inactive)	-0.032	-1.75 (inactive)	0.234 (inactive)	7.73 (inactive)	-0.882 (inactive)	-0.217	0.0342	0.112	0.654	0.98
